According to PubChem BioAssay (NCATS):
Records with an inconclusive call do not appear. Active and inactive are the calls of the source. Unless noted, the call rests on the fitted dose curve; in most records, active means well fitted curve in the direction sought with a large enough effect; inconclusive means small, poorly fitted or top-dose-only effect, or another doubt; inactive means no such curve, though single readings can be large; an effect the other way counts as inactive or inconclusive.

Legend:
[1] = Cytometric Cell-Based qHTS for Inhibitors of the mTORC1 Signaling Pathway in MEF (Tsc2-/-, p53-/-) Cells (AID 2660);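 further: Tsc2 and p53 null MEFs carrying empty vector with compound for 24 h; percent of cells above a phospho-rpS6 to PI ratio cutoff in each well; series mostly up to about 38 µM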
Outline: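 Readout: Alexa-488 phospho-rpS6 (Ser235/236) intensity divided by PI intensity, thresholded against 7.5 nM rapamycin wells and reported as % positive cells. PI cell count served as the viability measure. Compound exposure was 24 hrs at 37 degree Celsius.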

[2] = High Content Imaging Cell-Based qHTS for Inhibitors of the mTORC1 Signaling Pathway in MEF (Tsc2-/-, p53-/-) Cells (AID 2666);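 further: percent of cells scored positive for phospho-rpS6 Ser235/236 immunostaining by imaging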
Outline: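 MEF Tsc2-/- p53-/- (empty vector), DMEM/10% FBS; cpd 24 h 37 °C; PFA fix, Alexa-488 p-rpS6 S235/236 Ab, Hoechst; imaged; rapamycin-defined inhibition; % positive cells/well.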

[3] = High Content Imaging Cell-Based qHTS for Inhibitors of the mTORC1 Signaling Pathway in MEF Cells (AID 2667);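 further: Tsc2-/- p53-/- MEFs stably re-expressing wild-type Tsc2 exposed 24 h; series mostly up to about 38 µM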
Outline: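 Read-out is the share of phospho-rpS6-positive cells per well, from Hoechst-normalized Alexa-488 Ser235/236 staining imaged on IN Cell. Cells: WT Tsc2-expressing Tsc2-/-, p53-/- MEFs exposed to compound for 24 hrs.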

[4] = Cytometry Cell-Based qHTS for Inhibitors of the mTORC1 Signaling Pathway in MEF cells (AID 2668);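 further: Tsc2-/- p53-/- mouse embryonic fibroblasts stably re-expressing wild-type Tsc2; percent cells positive for phospho-rpS6 Ser235/236 relative to propidium iodide stain; series mostly up to about 38 µM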
Outline: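 In MEFs grown in DMEM + 10% FBS, a 24 hrs compound exposure preceded imaging of phospho-rpS6 Ser235/236 by laser-scanning cytometry.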

[5] = biological target: Ubiquitin carboxyl-terminal hydrolase 2 (Homo sapiens) (UniProt O75604); assay: qHTS Validation Assay for Inhibitors of Ubiquitin-specific Protease USP2a Using CHOP2 as the Reporter (AID 463106)
Sequence of Ubiquitin carboxyl-terminal hydrolase 2 (Homo sapiens) (O75604 whole entry, looked up): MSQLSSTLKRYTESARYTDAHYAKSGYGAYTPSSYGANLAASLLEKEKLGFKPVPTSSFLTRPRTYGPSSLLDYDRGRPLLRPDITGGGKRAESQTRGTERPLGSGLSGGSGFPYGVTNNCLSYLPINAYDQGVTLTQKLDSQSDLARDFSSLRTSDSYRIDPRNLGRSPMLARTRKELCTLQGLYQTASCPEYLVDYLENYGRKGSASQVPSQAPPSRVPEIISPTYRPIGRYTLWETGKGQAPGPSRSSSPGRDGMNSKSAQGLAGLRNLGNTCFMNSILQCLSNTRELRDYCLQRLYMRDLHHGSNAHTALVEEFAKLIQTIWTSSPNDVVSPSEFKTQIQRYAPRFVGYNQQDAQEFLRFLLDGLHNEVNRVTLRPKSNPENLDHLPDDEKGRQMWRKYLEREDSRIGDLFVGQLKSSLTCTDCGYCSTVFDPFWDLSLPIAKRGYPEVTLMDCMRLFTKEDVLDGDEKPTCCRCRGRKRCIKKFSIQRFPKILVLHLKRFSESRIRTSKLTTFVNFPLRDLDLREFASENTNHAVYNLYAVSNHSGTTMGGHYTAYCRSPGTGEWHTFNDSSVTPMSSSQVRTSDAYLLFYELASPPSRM
Outline: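 Fluorescence read-out at Ex 485nm/Em 531nm after 60min RT, following addition of 25nM Ub-CHOP2 plus 25nM reporter substrate to USP2 core (10nM) pretreated 30min with compound. Data normalized to NEM full inhibition; concentration-response curves fitted.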

[6] = biological target: Beta-2 adrenergic receptor (Homo sapiens) (UniProt P07550); assay: qHTS validation assay of beta-arrestin-biased ligands of beta2-adrenergic receptor (AID 485366)
Outline: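 Agonist activity is measured as luciferase luminescence downstream of beta-arrestin recruitment to recombinant beta2-AR in Tango cells. Exposure lasts 18 hr at 37 degrees C, and curves are categorized by r2, response size and activity.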

[7] = Quantitative high throughput screen for delayed death inhibitors of the malarial parasite plastid, 96 hour incubation (AID 488745); further: nearly all actives have a fitted effect of over 70% in size; further: potency means the concentration at half of the fitted maximal effect
Outline: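 Two-generation (96 h) exposure of luciferase-reporter P. falciparum in erythrocytes, 2% hematocrit, 0.1% parasitemia final, 37 C, 5% CO2, RPMI 1640 with 0.5% Albumax. Growth inhibition scored by reduced luminescence.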

[8] = Quantitative high throughput screen for delayed death inhibitors of the malarial parasite plastid, 48 hour incubation (AID 488752); further: nearly all actives have a fitted effect of over 65% in size; further: potency means the concentration at half of the fitted maximal effect
Outline: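 Cultures: infected erythrocytes at final 2% hematocrit and 0.1% parasitemia in Albumax-supplemented RPMI. Parasites express integrated firefly luciferase. Incubation with compound lasts 48 h before luminescent detection of remaining reporter activity.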

[9] = biological target: Thioredoxin reductase 1, cytoplasmic (Rattus norvegicus) (UniProt O89049); assay: qHTS Assay for Inhibitors of Mammalian Selenoprotein Thioredoxin Reductase 1 (TrxR1) (AID 488773); conditions: Potency: inhibition;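 further: drop in NADPH fluorescence over an 8 min run after selenite addition; series mostly up to about 57 µM; nearly all actives have a fitted effect of over 40% in size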
Sequence of Thioredoxin reductase 1, cytoplasmic (Rattus norvegicus) (O89049 whole entry, looked up): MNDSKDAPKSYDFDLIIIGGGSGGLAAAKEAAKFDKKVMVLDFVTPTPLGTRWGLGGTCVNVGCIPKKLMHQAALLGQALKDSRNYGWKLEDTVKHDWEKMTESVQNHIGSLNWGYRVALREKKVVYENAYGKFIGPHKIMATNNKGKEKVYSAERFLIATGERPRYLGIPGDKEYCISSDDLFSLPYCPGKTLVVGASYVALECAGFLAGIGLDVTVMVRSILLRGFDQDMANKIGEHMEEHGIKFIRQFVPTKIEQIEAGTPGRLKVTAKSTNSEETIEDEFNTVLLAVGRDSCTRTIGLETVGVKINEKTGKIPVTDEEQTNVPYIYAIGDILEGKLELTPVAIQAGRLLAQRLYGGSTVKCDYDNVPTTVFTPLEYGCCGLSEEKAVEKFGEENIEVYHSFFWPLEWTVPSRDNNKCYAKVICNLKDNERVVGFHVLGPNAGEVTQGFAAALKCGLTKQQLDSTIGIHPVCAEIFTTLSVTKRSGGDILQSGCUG
Outline: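 Inhibition is scored from the loss of NADPH fluorescence between first and last reads of an 8-min kinetic run. Selenite (400 uM) was the substrate, added after 15 min compound preincubation at room temperature.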

[10] = biological target: Flap endonuclease 1 (Homo sapiens) (UniProt P39748); assay: qHTS Validation Assay for the Inhibitors of Human Flap endonuclease 1 (FEN1) (AID 488816)
Sequence of Flap endonuclease 1 (Homo sapiens) (P39748 whole entry, looked up): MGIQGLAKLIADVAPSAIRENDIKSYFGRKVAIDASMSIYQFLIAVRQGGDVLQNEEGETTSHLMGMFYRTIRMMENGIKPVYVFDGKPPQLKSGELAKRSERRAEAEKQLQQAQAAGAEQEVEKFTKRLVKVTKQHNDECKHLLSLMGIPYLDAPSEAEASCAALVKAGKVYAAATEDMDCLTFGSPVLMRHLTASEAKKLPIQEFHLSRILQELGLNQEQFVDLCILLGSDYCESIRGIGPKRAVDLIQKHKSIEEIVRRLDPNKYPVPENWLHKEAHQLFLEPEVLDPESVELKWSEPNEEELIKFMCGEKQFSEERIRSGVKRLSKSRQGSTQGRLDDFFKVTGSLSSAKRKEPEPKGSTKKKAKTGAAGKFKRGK
Outline: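 Enzyme reagent 10 nM; cpds pinned; 15 min RT preinc.; substrate 50 nM final; reads t=0 and 15 min; no-enzyme buffer wells as neg. control; normalized data, 4-parameter Hill fit.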

[11] = biological target: M-phase phosphoprotein 8 (Homo sapiens) (UniProt Q99549); assay: qHTS Validation Assay for Inhibitors for MPP8 Chromodomain Interactions with Methylated Histone Tails (AID 488949);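 further: 50 nM MPP8 with 50 nM peptide preformed then compounds added for 30 min; AlphaScreen signal from MPP8 chromodomain bound to biotinylated H3K9me3 peptide; top concentration of the series differs between compounds; nearly all actives have a fitted effect of over 55% in size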
Sequence of M-phase phosphoprotein 8 (Homo sapiens) (Q99549 whole entry, looked up): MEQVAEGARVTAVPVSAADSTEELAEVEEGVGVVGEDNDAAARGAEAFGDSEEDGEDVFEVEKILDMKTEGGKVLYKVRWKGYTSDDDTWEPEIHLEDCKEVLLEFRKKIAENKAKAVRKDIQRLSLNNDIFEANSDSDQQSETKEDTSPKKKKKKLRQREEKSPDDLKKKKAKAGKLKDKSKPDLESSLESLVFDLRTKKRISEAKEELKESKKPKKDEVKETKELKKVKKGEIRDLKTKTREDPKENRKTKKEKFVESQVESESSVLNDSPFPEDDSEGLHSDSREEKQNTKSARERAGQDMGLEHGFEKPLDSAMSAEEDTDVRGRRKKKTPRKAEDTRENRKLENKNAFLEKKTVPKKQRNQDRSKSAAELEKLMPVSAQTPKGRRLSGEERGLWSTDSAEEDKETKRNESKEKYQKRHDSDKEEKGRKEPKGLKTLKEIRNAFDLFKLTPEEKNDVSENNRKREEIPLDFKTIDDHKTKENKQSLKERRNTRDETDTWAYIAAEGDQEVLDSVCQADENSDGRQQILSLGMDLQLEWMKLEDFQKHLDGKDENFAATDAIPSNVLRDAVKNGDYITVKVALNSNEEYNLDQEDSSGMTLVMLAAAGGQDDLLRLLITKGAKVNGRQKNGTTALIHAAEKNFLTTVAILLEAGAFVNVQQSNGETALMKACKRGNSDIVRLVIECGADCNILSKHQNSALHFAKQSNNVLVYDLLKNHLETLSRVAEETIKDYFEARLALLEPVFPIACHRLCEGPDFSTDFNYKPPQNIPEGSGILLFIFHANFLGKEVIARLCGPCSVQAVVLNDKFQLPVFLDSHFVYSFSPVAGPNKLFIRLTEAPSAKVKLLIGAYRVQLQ
Outline: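 Chemiluminescent proximity assay: histidine-tag capture via nickel acceptor beads, biotin peptide via streptavidin donor beads. Protein and peptide each at 50 nM, pH 7.4, with 30 min incubations at room temperature for complex formation, compound exposure and bead binding.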

[12] = biological target: Chromobox protein homolog 1 (Homo sapiens) (UniProt P83916); assay: qHTS Validation Assay for Inhibitors of HP1-beta Chromodomain Interactions with Methylated Histone Tails (AID 488953);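 further: loss of AlphaScreen luminescence from HP1-beta binding biotinylated H3K9me3 peptide; series mostly up to about 110 µM; nearly all actives have a fitted effect of over 50% in size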
Sequence of Chromobox protein homolog 1 (Homo sapiens) (P83916 whole entry, looked up): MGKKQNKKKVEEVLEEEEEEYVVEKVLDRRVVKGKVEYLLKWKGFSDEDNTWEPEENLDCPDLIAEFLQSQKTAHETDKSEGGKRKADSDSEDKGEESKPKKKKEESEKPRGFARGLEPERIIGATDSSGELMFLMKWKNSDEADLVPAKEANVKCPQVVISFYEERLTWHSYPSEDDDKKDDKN
Outline: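 Compounds pinned into a preassembled complex of HP1-beta and trimethyl-K9 histone H3(1-18) biotin peptide (50 nM each; PBS pH 7.4, 0.01% Tween-20). After 30 min, bead-based AlphaScreen detection followed.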

[13] = biological target: Methanococcus maripaludis chaperonin (MmCpn) (UniProt Q6LX38); assay: High-Throughput Screening for Modulators of Cytosolic Chaperonin Activity: MmCpn Primary Screen (AID 488978)
Sequence of Methanococcus maripaludis chaperonin (MmCpn) (Q6LX38 1-543): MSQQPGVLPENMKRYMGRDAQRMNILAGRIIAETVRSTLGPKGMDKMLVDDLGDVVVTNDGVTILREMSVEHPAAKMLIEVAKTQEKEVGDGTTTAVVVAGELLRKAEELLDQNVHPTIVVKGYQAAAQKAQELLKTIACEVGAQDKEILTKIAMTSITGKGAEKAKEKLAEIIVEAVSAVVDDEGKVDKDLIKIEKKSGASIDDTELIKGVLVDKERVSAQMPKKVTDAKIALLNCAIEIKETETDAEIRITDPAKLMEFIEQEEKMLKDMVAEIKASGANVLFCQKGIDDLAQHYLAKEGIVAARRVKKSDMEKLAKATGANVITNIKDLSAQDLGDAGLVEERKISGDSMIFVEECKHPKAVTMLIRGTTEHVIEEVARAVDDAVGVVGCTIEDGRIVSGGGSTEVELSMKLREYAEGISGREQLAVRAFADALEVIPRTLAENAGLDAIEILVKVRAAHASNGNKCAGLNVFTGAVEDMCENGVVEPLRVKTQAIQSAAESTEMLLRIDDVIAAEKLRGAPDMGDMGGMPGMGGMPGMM
Outline: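 HTRF readout (320 nm excitation, 590/665 nm emission) of ADP generated by 50 nM MmCpn hydrolysing 30 uM ATP during 10 min at 37C; compound preincubated 5 min RT.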

[14] = Validation screen for small molecules that induce DNA re-replication in MCF 10A normal breast cells (AID 463097); further: nearly all actives have a fitted effect of over 60% in size; further: potency means the concentration at half of the fitted maximal effect
Outline: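 Following 48 hr compound incubation (37 C, 5% CO2), MCF 10A cells receive Hoechst for 40 min at 37 C. Nuclei are then scanned (excitation 405 nm, emission 500-530 nm) for total fluorescence intensity.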

[15] = biological target: DNA polymerase III PolC-type (Bacillus subtilis (strain 168)) (UniProt P13267); assay: qHTS Validation Assay for the Inhibitors of DNA Replication in Gram-Positive Bacteria (AID 485295);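 further: reconstituted holoenzyme with PolC plus beta clamp SSB and primase; PicoGreen fluorescence of double-stranded DNA made on primed circular M13 template; series mostly up to about 57 µM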
Sequence of DNA polymerase III PolC-type (Bacillus subtilis (strain 168)) (P13267 whole entry, looked up): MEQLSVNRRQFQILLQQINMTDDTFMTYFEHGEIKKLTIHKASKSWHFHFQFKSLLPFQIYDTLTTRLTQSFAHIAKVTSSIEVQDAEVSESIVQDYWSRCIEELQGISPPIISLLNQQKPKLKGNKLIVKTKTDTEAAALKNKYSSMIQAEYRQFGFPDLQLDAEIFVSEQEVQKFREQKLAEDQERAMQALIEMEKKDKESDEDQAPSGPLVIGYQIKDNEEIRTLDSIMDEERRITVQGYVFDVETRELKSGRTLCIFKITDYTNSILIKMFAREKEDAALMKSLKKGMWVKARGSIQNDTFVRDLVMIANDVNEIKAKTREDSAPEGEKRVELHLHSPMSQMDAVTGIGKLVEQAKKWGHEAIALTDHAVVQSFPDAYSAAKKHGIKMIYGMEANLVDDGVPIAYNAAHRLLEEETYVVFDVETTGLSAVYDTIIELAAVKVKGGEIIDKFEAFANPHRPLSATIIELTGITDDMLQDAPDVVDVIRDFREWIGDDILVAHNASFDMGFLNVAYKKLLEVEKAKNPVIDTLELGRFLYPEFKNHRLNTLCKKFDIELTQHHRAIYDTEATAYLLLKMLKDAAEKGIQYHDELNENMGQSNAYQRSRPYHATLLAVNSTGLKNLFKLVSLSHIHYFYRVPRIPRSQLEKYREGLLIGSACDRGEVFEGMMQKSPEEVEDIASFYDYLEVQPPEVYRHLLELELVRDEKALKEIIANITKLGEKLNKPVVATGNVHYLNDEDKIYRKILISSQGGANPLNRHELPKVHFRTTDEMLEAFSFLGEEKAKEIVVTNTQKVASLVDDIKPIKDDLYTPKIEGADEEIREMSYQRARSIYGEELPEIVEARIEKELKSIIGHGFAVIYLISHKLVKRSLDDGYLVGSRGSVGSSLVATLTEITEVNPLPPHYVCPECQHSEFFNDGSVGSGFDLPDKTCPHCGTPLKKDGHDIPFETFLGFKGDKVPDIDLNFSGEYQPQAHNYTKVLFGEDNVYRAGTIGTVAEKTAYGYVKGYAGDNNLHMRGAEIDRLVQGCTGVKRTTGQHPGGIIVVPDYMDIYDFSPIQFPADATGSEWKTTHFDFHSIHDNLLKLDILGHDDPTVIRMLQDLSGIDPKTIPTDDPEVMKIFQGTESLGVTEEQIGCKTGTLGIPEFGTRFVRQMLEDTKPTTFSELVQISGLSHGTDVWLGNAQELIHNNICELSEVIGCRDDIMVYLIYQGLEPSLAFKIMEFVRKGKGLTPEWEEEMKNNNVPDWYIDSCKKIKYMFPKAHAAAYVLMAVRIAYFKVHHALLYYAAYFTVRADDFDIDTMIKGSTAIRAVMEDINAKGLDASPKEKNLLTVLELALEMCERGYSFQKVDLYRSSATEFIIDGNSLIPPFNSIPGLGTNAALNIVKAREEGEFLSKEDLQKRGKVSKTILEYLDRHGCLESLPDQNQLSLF
Outline: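 Inhibition of DNA synthesis by the reconstituted PolC holoenzyme, monitored through PicoGreen staining of dsDNA formed from ssM13Gori, dNTPs and NTPs, with compound preincubation and room-temperature reaction.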

[16] = biological target: Tumor susceptibility gene 101 protein (Homo sapiens) (UniProt Q99816); assay: qHTS Validation Assay for Iinhibitors of HIV-1 Budding by Blocking the Interaction of PTAP/TSG101 (AID 485342; calls by dose curve)
Sequence of Tumor susceptibility gene 101 protein (Homo sapiens) (Q99816 whole entry, looked up, the tested form may be a part): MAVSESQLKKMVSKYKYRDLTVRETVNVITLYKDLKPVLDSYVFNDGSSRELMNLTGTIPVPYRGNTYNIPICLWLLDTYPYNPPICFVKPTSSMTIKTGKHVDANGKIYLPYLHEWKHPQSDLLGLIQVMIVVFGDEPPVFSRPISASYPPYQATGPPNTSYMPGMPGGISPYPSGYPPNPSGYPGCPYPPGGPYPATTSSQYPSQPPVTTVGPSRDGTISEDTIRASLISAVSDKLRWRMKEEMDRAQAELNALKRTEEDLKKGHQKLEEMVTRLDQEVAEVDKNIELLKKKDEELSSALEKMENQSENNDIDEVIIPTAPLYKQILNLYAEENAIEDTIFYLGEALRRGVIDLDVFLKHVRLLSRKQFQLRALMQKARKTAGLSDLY
Outline: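 Compound wells held the Tsg101 binding domain (10 uM) and a FITC-conjugated PTAP peptide (50 nM) in buffer at pH 7.5 containing 0.15 M NaCl and 0.01% Tween 20; polarization was recorded after 20 min, r.t.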

[17] = biological target: Thioredoxin reductase 1, cytoplasmic (Rattus norvegicus) (UniProt O89049); assay: qHTS Assay for Substrates of Mammalian Selenoprotein Thioredoxin Reductase 1 (TrxR1) (AID 488772);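 further: series mostly up to about 57 µM; a drop in NADPH fluorescence below the no-compound background marks a TrxR1 substrate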
Outline: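 In this dual-purpose format, potential substrates are identified from the first fluorescence read after selenite addition, not from the 8-minute delta. Rat enzyme is preincubated with NADPH and then with compound at ~22 deg C.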

[18] = qHTS Validation Assay to Find Inhibitors of Chronic Active B-Cell Receptor Signaling (AID 485345; active means well fitted curve in the direction sought with a large enough effect in the main read-out, with a control signal flat, not every such curve was filed as active)
Outline: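 TMD8 ABC-DLBCL cells stably carrying doxycycline-inducible IkappaBalpha–green luciferase fusion plus unfused red luciferase; compounds 46 uM to 3 nM, 4 h at 37C with doxycycline. Corrected green/red luminescence ratio normalized to 10 uM MG-132 and basal cell wells; curves fitted.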

[19] = biological target: ATP-dependent 6-phosphofructokinase (Trypanosoma brucei brucei) (UniProt O15648); assay: qHTS Validation Assay to Find Inhibitors of T. brucei phosphofructokinase (AID 485368)
Outline: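 Inhibition derived from concentration-response curves of luminescence, ranked by r2, response size and curve class; the underlying reaction used 1.25 nM PFK, 0.1 mM ATP and 0.5 mM F6P, 45 min, room temperature.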

Measured: Potency

CCCCCCCCCCCCCCCCCCOC[C@H](COP(=O)([O-])OCC[N+](C)(C)C)OC
not listed: [14] | [15] | [16] | [17] | [18] | [19]
inactive: all other assays above

Nc1ncnc2c1c(-c1ccc(Oc3ccccc3)cc1)cn2C1CCCC1
active: [14] 3.16 µM | [7] 7.38 µM | [8] 9.28 µM
not listed: [4] | [11] | [12] | [18] | [19]
inactive: all other assays above

C[C@H]1CC2C3CCC4=CC(=O)C=C[C@]4(C)[C@@]3(Cl)[C@@H](O)C[C@]2(C)[C@@]1(O)C(=O)CO (stereo not given in full)
not listed: [7] | [8] | [12] | [14] | [15] | [18] | [19]
inactive: all other assays above

CCCC[C@@]1(C2CCCC2)Cc2cc(OCC(=O)O)c(Cl)c(Cl)c2C1=O
not listed: [8] | [14] | [16] | [17]
inactive: all other assays above

Cc1ccccc1/C=C/C1=NCCN1
not listed: [6] | [7] | [9] | [14] | [15] | [18] | [19]
inactive: all other assays above

C=CCN1CCc2cc(O)c(O)cc2C(c2ccccc2)C1 (stereo not given)
not listed: [4] | [7] | [8] | [12] | [18]
inactive: all other assays above
